Source: PubChem BioAssay (National Center for Advancing Translational Sciences (NCATS))
This is a sample that favours compounds with a hit; in the whole collection about 6.9% have one here.
L3MBTL1 block – qHTS Assay for the Inhibitors of L3MBTL1 | Lethal(3)malignant brain tumor-like protein 1 (Homo sapiens), Q9Y468 | AlphaScreen L3MBTL1–H3K9me1 peptide binding | Potency, µM (highest dose often 57.1 µM), for inactives: at the top dose activity, negative = inhibition, most hits filed as inhibitors | hit rate 0.66% among 230,000; also: % is scaled to controls: 0 for no effect and ±100 for the full control effect; nearly all actives have a fitted effect of over 60% in size
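Read-out is AlphaScreen signal from streptavidin donor and nickel chelate acceptor beads (10 ug/mL final each) bridging L3MBTL1 (50 nM) and biotinylated K9-monomethylated H3(1-15) peptide (75 nM), after 30 min compound exposure at room temperature.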
PLK1 PBD block – qHTS for Inhibitors of PLK1-PDB (polo-like kinase 1 - polo-box domain): Primary Screen | Plk1 PBD binding of FITC phosphopeptide, fluorescence polarization | Potency, µM, without a hit: max response, negative = inhibition, most hits filed as inhibitors | AID 720504, 2013 | Serine/threonine-protein kinase PLK1 (Homo sapiens), P53350 | hit rate 2.8% among 360,000; also: series mostly up to about 57 µM; % is scaled to controls: 0 for no effect and ±100 for the full control effect; nearly all actives have a fitted effect of over 65% in size
JMJD2A Tudor – qHTS Assay for Inhibitors of JMJD2A-Tudor Domain; Lysine-specific demethylase 4A (Homo sapiens), O75164; AlphaScreen JMJD2A-Tudor / H3K4me3 peptide binding; Potency, µM (series often up to 114 µM), without a hit: top-dose activity change, negative = inhibition, hits mostly inhibitors; hit rate 4.4% among 390,000; also: % is scaled to controls: 0 for no effect and ±100 for the full control effect; nearly all actives have a fitted effect of over 50% in size
HP1b chromo inh – HTS for Inhibitors of HP1-beta Chromodomain Interactions with Methylated Histone Tails. hit rate 0.56% among 390,000. Potency, µM (highest dose often 114 µM), without a hit: top-dose activity change, negative = inhibition, hits mostly inhibitors. AlphaScreen HP1-beta / biotin-H3K9me3 peptide binding; also: nearly all actives have a fitted effect of over 70% in size
Target sequence (P83916 whole entry, looked up): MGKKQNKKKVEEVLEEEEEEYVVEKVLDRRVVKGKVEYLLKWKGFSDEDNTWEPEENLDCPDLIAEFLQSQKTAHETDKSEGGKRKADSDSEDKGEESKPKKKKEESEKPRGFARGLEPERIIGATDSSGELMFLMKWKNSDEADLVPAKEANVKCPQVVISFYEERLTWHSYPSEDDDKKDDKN
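AlphaScreen: HP1-beta (50 nM) preformed 30 min with biotin-H3(1-18)K9me3 peptide (50 nM) in PBS pH 7.4, 0.01% Tween-20. Compound added for 30 min at RT, then streptavidin donor/nickel chelate acceptor beads (10 ug/mL) for 30 min.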
BAZ2B inh – qHTS Assay for Inhibitors of BAZ2B; AlphaScreen BAZ2B-H3K14Ac peptide displacement; Potency, µM (doses to about 114 µM), for the others: top-dose activity change, negative = inhibition, usual class: inhibitors; hit rate 4.4% among 360,000; AID 504333, 2011; also: % is scaled to controls: 0 for no effect and ±100 for the full control effect; nearly all actives have a fitted effect of over 60% in size
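AlphaScreen luminescence quantifies BAZ2B engagement of H3K14Ac peptide; the protein and biotinylated peptide are both at 50 nM final, buffer PBS pH 7.4 with 0.01% Tween-20, all steps at room temperature.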
VDR inhibitor – Inhibitors of the vitamin D receptor (VDR): qHTS; Vitamin D3 receptor (Homo sapiens), P11473; VDR-SRC2-3 peptide fluorescence polarization, 2 h; Potency, µM, inactives show max response, negative = inhibition, hits mostly inhibitors; hit rate 0.93% among 400,000; also: % is scaled to controls: 0 for no effect and ±100 for the full control effect
Target sequence (P11473 whole entry, looked up): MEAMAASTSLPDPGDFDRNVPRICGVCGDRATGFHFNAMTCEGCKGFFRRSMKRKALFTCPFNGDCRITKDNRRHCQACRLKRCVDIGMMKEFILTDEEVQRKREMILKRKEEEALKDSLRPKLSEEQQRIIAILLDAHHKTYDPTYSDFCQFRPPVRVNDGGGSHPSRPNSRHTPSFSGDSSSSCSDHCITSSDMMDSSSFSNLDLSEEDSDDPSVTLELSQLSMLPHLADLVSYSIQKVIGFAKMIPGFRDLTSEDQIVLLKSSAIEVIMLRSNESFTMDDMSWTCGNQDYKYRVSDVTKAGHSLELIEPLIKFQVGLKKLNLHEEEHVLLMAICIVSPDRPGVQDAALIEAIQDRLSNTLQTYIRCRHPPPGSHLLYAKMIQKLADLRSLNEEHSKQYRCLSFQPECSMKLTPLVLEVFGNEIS
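Reagent solutions, kept cold and dark, are dispensed first; compounds are then pinned in at 23 nl, plates briefly spun, and incubated 2 h at ambient temperature. Inhibition of VDR–SRC2-3 peptide binding is read by fluorescence polarization.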
An asterisk follows results filed as active; ? = inconclusive; . = not tested or not shown; [ ] = another dose, or the depositor's remark. Calls follow the shape of the dose curve; as a rule, active = well fitted curve in the direction sought with a large enough effect; inconclusive = small, poorly fitted or top-dose-only effect, or another doubt; inactive = no such curve, though single readings can be large; an effect the other way counts as inactive or inconclusive. Potency is read from the fitted curve at half-maximal effect.

SMILES	L3MBTL1 block	PLK1 PBD block	JMJD2A Tudor	HP1b chromo inh	BAZ2B inh	VDR inhibitor
CCC(=O)N1CCN(c2ccc(NC(=O)COc3ccc(C)cc3C)cc2)CC1	.	-10%	-35%	-19%	?	7%
CCCCNC(=O)C1(C)CCN1C(=O)c1ccc(F)cc1Cl (stereo not drawn)	.	-9%	.	.	.	.
O=C(CCNC(=O)c1ccccc1Cl)Nc1ccncc1	.	-10%	-11%	36%	-4%	17%
O=C(NN1C(=O)/C(=C/C=C/c2ccco2)SC1=S)c1ccccc1O	1.3µM*	6.7µM*	8.9µM*	13µM*	13µM*	46%
Fc1ccc(Nc2ccnc(-c3ccccc3C(F)(F)F)n2)cc1	.	.	.	.	.	45µM*
Cc1noc(C)c1COc1ccc(C(=O)N2CCCC(C(F)(F)F)C2)cc1 (stereo not drawn)	.	-4%	2%	28%	-11%	-3%
CCC(C)Sc1cc(-c2nc3ccccn3c2NC2CCCCC2)ccc1OC (stereo not drawn)	-10%	-7%	79µM*	4%	?	-5%
C#CCOCCOCCOCCNc1nc(N2CCN(C(=O)[C@H](CCCCN)n3cc(CN)nn3)CC2)nc(N2CCN(C(=O)[C@H](CCC(=O)O)n3cc([C@@H](N)[C@H](C)CC)nn3)CC2)n1	-4%	-16%	56µM*	4%	.	1%
CN1CCN(c2ncc3c(n2)CCN(Cc2ccccc2Cl)C3)CC1	.	.	79µM*	-10%	?	-3%
CCCCn1c(-c2csc(C(C)C)c2)n[nH]c1=S	-4%	?	79µM*	?	-8%	-11%
Clc1ccc2c(N3CCCC3)ccnc2c1	2%	-7%	9%[57.1 µM]	38%	-4%	-1%
CCOc1cc(/C=N\Nc2nc(-c3ccc(C)cc3)c(NC(C)=O)s2)ccc1O	-10%	-9%	28µM*	?	-38%	-7%
CCCOc1ccc(N)cc1N	-10%	?	56µM*	?	28µM*	?
CCc1ccc(NC(=O)CSc2nc(-c3ccccc3Cl)nc3c2Cc2c(CO)cnc(C)c2O3)cc1	.	.	13%	24%	-1%	1%
Cc1cccc(NC(=O)CCc2nnc3ccc(NCc4ccco4)nn23)n1	.	1%	16%	46%	50µM*	-10%
CCOC(=O)n1c(=O)oc2ccc(Cl)cc21	-3%	-13%	28µM*	27%	5%	-10%
Cc1ccsc1-c1n[nH]c(=S)n1CC(C)C	2%	-21%	8.9µM*	-8%	-29%	-5%
COc1ccccc1CC(=N)N1C[C@@H]2C(=O)CCC(c3ccccc3)(c3ccccc3)[C@@H]2C1	.	.	.	.	.	-8%
Cc1ccc(C)n1-c1cccc(C(=O)Nc2ccccc2)c1	.	0%	-21%	20%	-38%	-10%
CCOC(=O)c1[nH]c(=S)n(Cc2ccccc2)c1C(=O)OCC	.	-11%	3.2µM*	?	.	13%
COc1ccccc1C(=O)OCCNC(=O)Cn1cnc2c1c(=O)n(C)c(=O)n2C	2%	-1%	0%	46%	11%	-8%
C#CCOCCOCCOCCNc1nc(N2CCOCC2)nc(N2CCN(C(=O)[C@H](Cc3cc4ccccc4[nH]3)n3cc([C@@H](N)CC(C)C)nn3)CC2)n1	-1%	0%	?	-9%	-34%	-3%
S=C(NCc1ccccc1)Nc1cccc(Cl)c1	5%	-3%	13%	54%	1%	-18%
CCNc1nc(NCC)nc(C(=O)NN)n1	4µM*	-11%	40µM*	57%	2.8µM*	-14%
CCOCCCNS(=O)(=O)c1ccc(NC(=O)c2ccc(OC)c([N+](=O)[O-])c2)cc1	5%	3.4µM*	11µM*	-15%	0%	?
SMILES	L3MBTL1 block	PLK1 PBD block	JMJD2A Tudor	HP1b chromo inh	BAZ2B inh	VDR inhibitor
CC1CN(C(=O)N2c3ccccc3Sc3ccccc32)CC(C)O1 (stereo not drawn)	-9%	-3%	-13%	16%	89µM*	?
Oc1ccc(Br)cc1C1C=C(c2ccc3c(c2)OCO3)NC(c2c(F)cccc2Cl)N1 (stereo not drawn)	.	.	?	-5%	.	?
Cc1c(NC(=O)c2ccc(S(=O)(=O)N(C)c3ccccc3)cc2)c(=O)n(-c2ccccc2)n1C	-1%	-13%	-3%	37%	-8%	17%
COc1ccc(Cl)cc1C(=O)Nc1ccc(NC(C)=O)cc1	-2%	5%	2%	9%	-17%	5%
COc1cc(C(=O)NC(C)c2ccc(-n3ccnc3)cc2)cc(OC)c1C (stereo not drawn)	.	-2%	79µM*	-5%	50µM*	-11%
Fc1ccc(N2CCN(Cc3cn[nH]c3-c3ccccc3)CC2)cc1	?	-1%	-35%	-17%	-25%	-2%
CCOc1ccc(-c2nnc(SCC(=O)NCCc3ccccc3)nc2-c2ccc(OCC)c(OC)c2)cc1OC	.	.	-20%	32%	-21%	10%
O=[N+]([O-])c1ccccc1S(=O)(=O)N1CCN(Cc2ccccc2)CC1	0%	-5%	?	4%	?	-20%
Cc1ccc(Cl)cc1NC(=O)Cn1nc2c(cc1=O)CC(C)CC2 (stereo not drawn)	.	.	-5%	24%[57 µM]	3%	9%
O=C(Nc1ccccc1)C1C2/C=C\CCCCC21 (stereo not drawn)	4%[11.4 µM]	27µM*	?	11%	-14%	-12%
CSc1ncc(C(=O)Nc2ccccc2)cn1	2%	-5%	-15%	46%	10%	-2%
C/C(=N\O)C(=O)NCCN(C)C	-1%	1%	7.9µM*	-3%	-9%	-3%
ON=Cc1ccnc2ccccc12	.	0%	.	.	.	.
CCc1nn(C(C)C(=O)NCCc2ccccc2)c(=O)c2cc3occc3n12 (stereo not drawn)	.	-16%	-9%	18%	-2%	17%
CCCCOc1ccc(C(=O)NN2C(=O)NC3(CCCCC3)C2=O)cc1OC	7%	2%	-12%	17%	2%	-5%
O=c1[nH]cnc2c1sc(=S)n2-c1ccccc1	10%	7.5µM*	89µM*	-36%	6%	?
COc1ccc(CNC(=O)COC(=O)c2cc(C)oc2C)cc1	.	-8%	.	.	.	.
Cc1ccc(C)n1C1CCS(=O)(=O)C1 (stereo not drawn)	1%	-4%	-5%	10%	-7%	-8%
CCN(CC)c1ccc(/C=N/n2nnnc2N)c(O)c1	-11%[11.4 µM]	-5%	?	13%	?	-3%
